Screens: PubChem BioAssay, several laboratories
Most compounds without a hit are left out; they make up all but 7.2% or so of the library.
ALR inh – inhibitors of human sulfhydryl oxidase ALR | inhibition, % (test concentration not listed) | P55789 | purified ALR, DTT oxidation, H2O2 HRP-luminol luminescence | 290,000 compounds, 3.8% hits;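 active = mean replicate inhibition above about 79%, with every replicate also reaching it, limit read from the data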
Target sequence (P55789 whole entry, looked up): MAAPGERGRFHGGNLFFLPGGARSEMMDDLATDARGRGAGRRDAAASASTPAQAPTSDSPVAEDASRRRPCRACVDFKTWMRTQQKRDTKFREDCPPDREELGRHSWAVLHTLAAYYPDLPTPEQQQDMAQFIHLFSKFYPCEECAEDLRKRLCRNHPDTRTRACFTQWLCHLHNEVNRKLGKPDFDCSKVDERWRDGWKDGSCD
SUMO Mot1 rescue – blocks SUMOylation pathway, rescuing yeast Mot1-301 growth; S. cerevisiae Mot1-301 growth rescue, ATP luminescence, 38.5C; percent above DMSO median, 100 means doubled; growth rescue, % at 18.8 µM; 320,000 compounds, 1% hits; AID 2716;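 active = every valid replicate shows activation above 250% relative to neutral control wells; inactive = the rest, any valid replicate at or below 250%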;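 note: OY570 slx delta 5 strain wells were the positive control but not used for scaling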
Bfl-1 A1 inh – inhibitors of the anti-apoptotic protein A1, read as caspase activation; MEF A1-2A-BIM cells, Caspase-Glo 3/7 luminescence, 3 h; percent of clofoctol response, vehicle zero; caspase activation, % (no concentration beside the values); 330,000 compounds, 0.066% hits;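 active = over half of replicate activation scores above 10%, or exactly half above 10 with the replicate mean above 10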
AHR activator – activates the human aryl hydrocarbon receptor; P35869; AHR-responsive luciferase reporter cells, luminescence; activation, % at 5 µM; 320,000 compounds, 2.5% hits; AID 2796; in the data active = activation above about 47%;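 note: 0% = vehicle wells and 100% = reference agonist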
VLA-4 inh – inhibition in a human VLA-4 binding assay; P13612; VLA-4 expressing cells, ligand binding flow cytometry; inhibition, % (about 7 µM as worked out from the volumes in the protocol); 330,000 compounds, 0.2% hits; in the data active = inhibition above about 50%
Efflux pump inh – blocks antifungal efflux pumps in multiplex yeast assay | S. cerevisiae Candida pump triplex, Nile Red efflux | inhibition, % at 10 µM | 330,000 compounds, 0.44% hits | AID 485275;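 active = plate passing quality check with inhibition over a set limit, or well fluorescence over plate mean plus 4 SD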;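 note: Nile Red retained in pooled yeast measured as flow cytometry median fluorescence; 0% = buffer negative control and 100% = Enniatin B positive control; higher means more Nile Red kept so more efflux inhibition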
Starred values were filed as active, the others as inactive.

`COc1nccnc1NS(=O)(=O)c1ccc(NC(=S)NC(=O)/C=C/c2ccccc2)cc1` gave ALR inh 3.2, SUMO Mot1 rescue 21.8, Bfl-1 A1 inh 0.4, AHR activator 1.0, VLA-4 inh -12.7 and Efflux pump inh 0.0.
For CCOc1ccc(OCCC(=O)OCC(=O)Nc2ccc(C)c(S(=O)(=O)N3CCCCC3)c2)cc1 the results were SUMO Mot1 rescue -1.2, Bfl-1 A1 inh -0.4, AHR activator -1.4, VLA-4 inh 1.7 and Efflux pump inh 0.0.
Screening O=c1c(C(c2ccc(F)cc2)c2c(O)nc3n(c2=O)CCS3)c(O)nc2n1CCS2 returned SUMO Mot1 rescue -6.9, Bfl-1 A1 inh -0.3, AHR activator -1.4, VLA-4 inh -1.0 and Efflux pump inh 0.0.
For CN(C)c1ccc(C(=O)NC2(N3CCC3=O)CCCC2)cc1 the results were ALR inh 99.5*, SUMO Mot1 rescue -8.1, Bfl-1 A1 inh 0.1, AHR activator 7.3, VLA-4 inh 9.1 and Efflux pump inh 0.1.
Screening O=C(O)c1ccc(-n2cccc2/C=C2/SC(=O)N(CC(=O)N3CCCC3)C2=O)cc1 returned ALR inh 1.8, SUMO Mot1 rescue -11.3, Bfl-1 A1 inh 0.6, AHR activator -0.4, VLA-4 inh 22.1 and Efflux pump inh 0.0.
For COc1cccc(-n2nnnc2S(C)(=O)=O)c1 the results were ALR inh 98.8*, SUMO Mot1 rescue 27.0, Bfl-1 A1 inh 3.4, AHR activator -0.7, VLA-4 inh 41.5 and Efflux pump inh 0.2.
COc1ccc(NC(=O)CC2Nc3cc(C)c(C)cc3NC2=O)c([N+](=O)[O-])c1 (stereo not given) was read as ALR inh -5.6, SUMO Mot1 rescue -14.0, Bfl-1 A1 inh -0.1, AHR activator 61.2*, VLA-4 inh 11.6 and Efflux pump inh -0.1.
CCCCC(=O)Nc1cccc(-c2csc(-c3ccccc3)n2)c1 was read as SUMO Mot1 rescue 75.1, Bfl-1 A1 inh -0.4, AHR activator 69.4*, VLA-4 inh 0.1 and Efflux pump inh -0.1.
CCOc1ccccc1NC(=O)C1CCN(C(=O)c2cccs2)CC1 was read as ALR inh -1.7, SUMO Mot1 rescue -4.4, Bfl-1 A1 inh 2.1, AHR activator 5.3, VLA-4 inh 9.8 and Efflux pump inh 0.0.
CCOC(=O)Cc1csc(/N=C/c2c(O)n(-c3ccc(C)c(C)c3)c(=O)c3ccccc23)n1 was read as ALR inh -2.1, SUMO Mot1 rescue -8.8, Bfl-1 A1 inh 22.2*, AHR activator 0.5, VLA-4 inh -17.4 and Efflux pump inh -0.4.
CS/C(=N\S(=O)(=O)c1cccs1)NC(=O)CSc1nc2ccccc2s1 was read as ALR inh 98.3*, SUMO Mot1 rescue -17.5, Bfl-1 A1 inh -0.2, AHR activator 21.8, VLA-4 inh -1.3 and Efflux pump inh -0.1.
Screening CCOc1ccccc1Nc1nc(-c2sc(NC(=O)c3ccccc3)nc2C)cs1 returned ALR inh 2.2, SUMO Mot1 rescue -33.0, Bfl-1 A1 inh -12.7, AHR activator 72.2*, VLA-4 inh 22.5 and Efflux pump inh 0.2.
COc1cc(C2N(c3ccccc3)CCN2c2ccccc2)cc(OC)c1OC was read as ALR inh 99.1*, SUMO Mot1 rescue 392.9, Bfl-1 A1 inh -0.1, AHR activator -4.8, VLA-4 inh 21.1 and Efflux pump inh 0.1.
For CC(=O)Nc1ccc(S(=O)(=O)NNC(=O)COc2cc(C)ccc2C(C)C)cc1 the results were ALR inh 98.9*, SUMO Mot1 rescue -9.3, Bfl-1 A1 inh -0.4, AHR activator 2.2, VLA-4 inh 4.8 and Efflux pump inh 0.4.
For N#C/C(=C\c1ccc(O)c(O)c1)S(=O)(=O)c1ccccc1 the results were ALR inh 98.9*, SUMO Mot1 rescue -4.7, Bfl-1 A1 inh 1.0, AHR activator 2.2, VLA-4 inh 30.8 and Efflux pump inh 0.1.
COc1cc(/C=C/C(=O)N2CCCc3ccccc32)cc(OC)c1OC was read as ALR inh -9.1, SUMO Mot1 rescue 14.4, Bfl-1 A1 inh 0.8, AHR activator 55.0*, VLA-4 inh -7.2 and Efflux pump inh -0.2.
For CCN(CC)S(=O)(=O)c1ccc(/C=C/C(=O)OCC(=O)N(C)C)cc1 the results were ALR inh 0.6, SUMO Mot1 rescue 2.6, Bfl-1 A1 inh 0.2, AHR activator -0.2, VLA-4 inh 7.1 and Efflux pump inh 0.1.
Screening CC(C)c1ccc(NC(=O)Nc2cc3sccc3n2C)cc1 returned ALR inh 5.8, SUMO Mot1 rescue -14.9, Bfl-1 A1 inh 0.2, AHR activator 47.7*, VLA-4 inh -60.4 and Efflux pump inh -0.3.
CC(C)(C)c1ccc(N/N=C(\C#N)S(=O)(=O)C(C)(C)C)cc1 was read as ALR inh 4.3, SUMO Mot1 rescue -11.1, Bfl-1 A1 inh 0.1, AHR activator 2.9, VLA-4 inh 7.1 and Efflux pump inh -0.1.
`COc1cc(/C=C2\SC(=O)NC2=O)ccc1Oc1ccc([N+](=O)[O-])cc1[N+](=O)[O-]` gave ALR inh 98.0*, SUMO Mot1 rescue -13.1, Bfl-1 A1 inh 0.4, AHR activator 2.0, VLA-4 inh -5.0 and Efflux pump inh -0.1.
For COc1ccc(NC(=O)c2nc3nccc(C)n3n2)cn1 the results were ALR inh -5.5, SUMO Mot1 rescue -4.2, Bfl-1 A1 inh 0.0, AHR activator 8.1, VLA-4 inh 0.0 and Efflux pump inh -0.1.
For N=C1C(c2ccccc2)=C(O)CN1c1cccc(O)c1 the results were ALR inh 28.1, SUMO Mot1 rescue -11.1, Bfl-1 A1 inh -0.7, AHR activator 0.0, VLA-4 inh 4.5 and Efflux pump inh 0.1.
COc1cccc(CNC(=O)c2cc(S(=O)(=O)N3CCCC3)cn2C)c1 was read as ALR inh -12.4, SUMO Mot1 rescue -4.5, Bfl-1 A1 inh 0.6, AHR activator -1.4, VLA-4 inh 6.9 and Efflux pump inh 0.0.
Screening COC(=O)c1sc2nc(C)cc(C)c2c1N returned ALR inh -18.8, SUMO Mot1 rescue 88.0, Bfl-1 A1 inh -0.5, AHR activator -5.9, VLA-4 inh 5.1 and Efflux pump inh -0.2.
Screening COc1ccccc1NC(=O)C1CCN(C(=O)C2CC(=O)N(c3ccc(C)cc3)C2)CC1 (stereo not given) returned ALR inh 3.9, SUMO Mot1 rescue 11.3, Bfl-1 A1 inh -0.8, AHR activator -0.3, VLA-4 inh 5.1 and Efflux pump inh -0.2.
`COc1ccc(C(=O)NNS(=O)(=O)c2ccccc2)cc1OC` gave SUMO Mot1 rescue 18.6, Bfl-1 A1 inh -0.3, AHR activator 23.2, VLA-4 inh 6.1 and Efflux pump inh 0.1.
COc1cc(NC(=O)CN2C(=O)NC(c3ccccc3)(c3ccccc3)C2=O)c(C)cc1[N+](=O)[O-] was read as ALR inh -16.9, SUMO Mot1 rescue 1.5, Bfl-1 A1 inh -0.1, AHR activator 9.6, VLA-4 inh 13.6 and Efflux pump inh -0.1.
For CCc1nnc(NC(=O)CSc2ncc(-c3ccccc3)[nH]2)s1 the results were ALR inh 99.2*, SUMO Mot1 rescue 1.4, Bfl-1 A1 inh 0.9, AHR activator 2.5, VLA-4 inh 3.0 and Efflux pump inh -0.1.
